Key:
Assay in all cases: PBM binding z-score (relative to random genomic background probes); higher = stronger binding; sequences stand for … in GC…GCGATTGACAGCGTAGAATGAAGG
[1] = system: FXR:RXRa (NR concentration 270 nM, RXRa partner concentration 90 nM)
Summary of the method: (§1)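 Ligand-free nuclear receptor dimers were bound for 1 h to custom Agilent 4×180K protein-binding microarrays. Detection used antibodies against each partner (one per run). Binding z-scores rest on regression-normalized fluorescence, with random background probes as the reference.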

[2] = system: LXRa:RXRa (NR concentration 270 nM, RXRa partner concentration 90 nM)
Summary of the method: as §1

[3] = system: LXRa homodimer (NR concentration 270 nM)
Summary of the method: as §1

[4] = system: LXRb:RXRa (NR concentration 270 nM, RXRa partner concentration 90 nM)
Summary of the method: as §1

[5] = system: LXRb homodimer (NR concentration 270 nM)
Summary of the method: as §1

[6] = system: PPARa:RXRa (NR concentration 270 nM, RXRa partner concentration 90 nM)
Summary of the method: as §1

[7] = system: PPARg:RXRa (NR concentration 180 nM, RXRa partner concentration 90 nM)
Summary of the method: as §1

[8] = system: PPARg:RXRa 270nM:90nM, anti-RXR (NR concentration 270 nM, RXRa partner concentration 90 nM)
Summary of the method: as §1

[9] = system: PPARg:RXRa 30nM:10nM, anti-RXR (NR concentration 30 nM, RXRa partner concentration 10 nM)
Summary of the method: as §1

[10] = system: PPARg:RXRa 90nM:30nM, anti-RXR (NR concentration 90 nM, RXRa partner concentration 30 nM)
Summary of the method: as §1

Row | Sequence | PBM binding z-score [1] | PBM binding z-score [2] | PBM binding z-score [3] | PBM binding z-score [4] | PBM binding z-score [5] | PBM binding z-score [6] | PBM binding z-score [7] | PBM binding z-score [8] | PBM binding z-score [9] | PBM binding z-score [10]
1 | ATCGAACGGTCGACGAGGTGAGTATACACCGTTT | -0.18 | -0.425 | -0.327 | -0.336 | -0.463 | -0.0739 | 0.937 | -0.158 | -0.0439 | -0.375
2 | CCTTACGGGTCAAGGTTATCGCACGGGTGGTACG | 6.04 | 3.62 | 0.367 | 2.95 | 0.18 | 5.07 | 4.85 | 5.31 | 2.29 | 3.7
3 | CGTCCAAGGTCAACGCTAGGTCAGTGAAAGCATT | 7.34 | 5.95 | 2.69 | 4.66 | 0.677 | 5.71 | 5.29 | 5.4 | 2.18 | 3.94
4 | CGTACTAGGTCACCAGGACAGTGAAGAGGTTGGA | 3.85 | 2.7 | 0.154 | 2.01 | -0.0806 | 4.67 | 7.91 | 6.32 | 3.8 | 5.83
5 | TAGCCTAGGTCATTGGGCCAGTATAGTACGCATC | 4.22 | 3.49 | 0.558 | 2.36 | 0.375 | 3.82 | 3.56 | 3.65 | 0.801 | 2.75
6 | AGTCAAAGGTCAGGACGAGGTAACGTAAAGCACG | 7.52 | 5.96 | 0.926 | 4.9 | 1.48 | 6.17 | 8.88 | 7.95 | 4.99 | 7.2
7 | CGACCTAGGTCAAAGGACAGTGAAAGGCGACGTA | 5.01 | 3.27 | -0.141 | 2.32 | -0.298 | 4.33 | 5.72 | 5.68 | 3.14 | 4.92
8 | CCTAGTTGGTCAAGGTAACACACGCTATAGGTAC | 0.638 | 0.459 | 0.594 | 0.713 | 0.295 | 0.749 | 1.08 | 1.32 | 0.57 | 0.891
9 | ATATGTAGGGTAGGGTCATTCAGAAAGTAGGGAA | 4.09 | 4.09 | 2.32 | 5.19 | 4.59 | 5.28 | 7.32 | 5.53 | 3.19 | 4.91
10 | CCTACTGGGCCAAGGTCATTGAGCAGTCAAAGCA | 3.17 | 3.17 | 0.657 | 2.72 | -0.573 | 4.19 | 4.27 | 4.54 | 1.77 | 3.8
11 | GCTGCTAGGTCAGGATGGTCAGCTAACGGGTACG | 0.825 | 0.646 | -0.251 | 0.268 | -0.621 | 1.6 | 0.968 | 1.04 | -0.242 | 0.479
12 | CGAACTAGGTCACCAGGACAGAGAAGAGGTTGGA | 4.19 | 2.59 | 0.117 | 1.71 | -0.205 | 5.15 | 8.52 | 7.02 | 4.71 | 6.65
13 | CGAACTAGGTCAAAGGATAGTGAAAGGCGACGTA | 3.37 | 2.22 | -0.4 | 1.58 | -0.272 | 4.93 | 8.97 | 7.71 | 6.95 | 8.35
14 | CTAACTAGGTCACCAGGACAGTGAAGAGGTTGGA | 4.07 | 2.77 | 0.482 | 1.74 | 0.0977 | 5.34 | 9.24 | 7.69 | 5.34 | 7.49
15 | CGTCCAAGGTCAGAGAGGTCACTGAATGCCGAGT | 6.61 | 5.79 | 4.5 | 5.36 | 0.485 | 5.61 | 4.58 | 5.36 | 1.92 | 4.08
16 | AATACAGGGTCACTGGGCCAGAGTAGGTACGAAT | 6.75 | 5.6 | 1.01 | 4.21 | 0.418 | 6.23 | 8.71 | 6.98 | 3.69 | 5.91
17 | ACTAGTTGGTCACCTGAGGTCACACACAATTCGG | 4.76 | 6.29 | 6.67 | 4.97 | 1.5 | 4.17 | 2.75 | 3.37 | 1.09 | 2.1
18 | TGAATGACGTTAAAGATCAGGGAACGTGGCGTCG | -0.238 | -0.18 | -0.178 | -0.538 | 0.178 | -0.0143 | 0.989 | 1.26 | 0.931 | 1.28
19 | CTTTACGGGTCAAGGTTATAGCACGGGTGGTACG | 5.72 | 4.66 | 1.01 | 3.35 | 0.665 | 5.26 | 5.26 | 5.41 | 2.59 | 4.51
20 | CGAACTAGGTCACCAGGCCAGTGAAGAGGTTGGA | 4.08 | 2.41 | -0.125 | 1.44 | -0.76 | 5.2 | 8.64 | 7.15 | 4.02 | 6.44
21 | CGAACTAGGTCAAAAGACAGTGAAAGGCGACGTA | 3.09 | 2.03 | -0.16 | 1.47 | -0.191 | 4.46 | 8.06 | 7.08 | 5.52 | 7.26
22 | TTTCCAAGGTGAAAGGTCGTTGATGCACGCCTTG | 3.56 | 3.59 | 0.323 | 2.79 | 0.0398 | 5.37 | 7.96 | 7.33 | 6.06 | 7.82
23 | CGAACTCGGTCAAAGGACAGTGAAAGGCGACGTA | 0.719 | 0.857 | -0.21 | -0.0802 | -0.824 | 2.68 | 5.06 | 5.39 | 3.97 | 5.3
24 | ATCGAAAGGTCGACGAGGAGAGTATACACCGTTT | 3.22 | 3.26 | -0.0644 | 2.71 | 0.517 | 4.05 | 2.55 | 2.76 | 1.4 | 1.8

Row | Sequence | PBM binding z-score [1] | PBM binding z-score [2] | PBM binding z-score [3] | PBM binding z-score [4] | PBM binding z-score [5] | PBM binding z-score [6] | PBM binding z-score [7] | PBM binding z-score [8] | PBM binding z-score [9] | PBM binding z-score [10]
25 | CCTACTGGGCGAAGGTCATTGATCAGTCAAAGCA | 2.76 | 2.99 | 0.677 | 2.83 | -0.515 | 3.86 | 3.62 | 4.54 | 2.12 | 4.26
26 | CGAACTAGGTCACCAGGACAGTGCAGAGGTTGGA | 4.04 | 2.7 | 0.199 | 1.76 | -0.667 | 5.21 | 8.59 | 6.83 | 4.82 | 6.44
27 | CAAACTAGGTCACGAAAGGTCAACGTCGAATGAC | 7.41 | 7.98 | 7.42 | 7.06 | 2.11 | 6.81 | 10.6 | 8.8 | 7.57 | 9.28
28 | CTCCAAAGGTCGGTTGAGGTGAGTATACGGATAA | 2.49 | 1.93 | -0.152 | 1.71 | -0.00126 | 2.95 | 1.01 | 1.64 | 0.12 | 0.875
29 | CCTTGCGGGTCACTGACAGGTTATAGCATTTGGA | 4.69 | 3.74 | 0.0362 | 2.95 | -0.459 | 5.05 | 5.18 | 4.76 | 1.63 | 3.47
30 | ATATGTAAGTTAGGGTCATTCAGAAAGTAGGGAA | 4.8 | 4.5 | 1.55 | 4.13 | 1.31 | 4.91 | 2.88 | 3.41 | 1.15 | 2.64
31 | CCTACTGGGCCAAAGGTCAGTGATTCCAATGCTC | 2.78 | 2.95 | 1.1 | 3.34 | -0.252 | 6.01 | 11.7 | 10.2 | 9.62 | 12.5
32 | CGAATTAGGTCAAAGGACAGTGAAAGGCGACGTA | 4.51 | 3.08 | 0.314 | 2.23 | 0.106 | 6.11 | 9.47 | 8.69 | 8.66 | 9.34
33 | CGAACTAGGTCAAAGGACAGAGAAAGGCGACGTA | 4.22 | 2.87 | -0.0116 | 1.9 | -0.178 | 5.58 | 10.3 | 8.77 | 8.15 | 9.91
34 | ATATGTAGGTGAGGGTCATTCAGAAAGTAGGGAA | 3.06 | 2.59 | 1.02 | 3.43 | 1.43 | 5.07 | 7.86 | 6.55 | 4.94 | 6.5
35 | ATATGTAGGTTAGCGTCATTCAGAAAGTAGGGAA | 0.121 | 0.529 | -0.273 | 0.174 | 0.215 | 2.81 | 4.14 | 3.23 | 1.36 | 2.32
36 | ATCTCTAGGTAAAGTTCAGCGAAAGATCGATAGA | 1.69 | 2.33 | 1.67 | 1.65 | 0.72 | 2.81 | 3.77 | 4.78 | 2.56 | 4.27
37 | CCTTACGGGTCACTCTAGGTTATAGCATCGGAGT | 5.09 | 7.69 | 1.83 | 5.58 | 0.329 | 4.68 | 3.33 | 3.69 | 1.3 | 2.76
38 | CAACCTAGGTCACGAAAGGTCAAAGTCGAATGAC | 7.63 | 8.28 | 8.29 | 7.81 | 2.82 | 6.92 | 7.93 | 7.32 | 4.53 | 6.39
39 | CCTTACCGGTCAAGGTTATAGCACGGGTGGTACG | 1.7 | 1.88 | 0.946 | 1.05 | 0.381 | 1.83 | 0.758 | 0.908 | -0.303 | 0.282
40 | TAGCCTAGGTCAGATCGGGCGAGTATACGCTATA | 1.73 | 1.03 | -0.449 | 0.569 | -0.387 | 1.58 | 0.654 | 1.08 | -0.174 | 0.958
41 | TAGCCTAGGTCATTCAGGGGCCAGAATAGAAAGC | 4.69 | 3.94 | 0.569 | 3.21 | 1.34 | 3.9 | 2.33 | 2.29 | 0.331 | 1.44
42 | ATCGAAAGGTCGAGGAGGTGAGTATACACCGTTT | 4.46 | 3.42 | -0.194 | 2.55 | 0.629 | 4.26 | 2.8 | 3.19 | 0.595 | 2.06
43 | CGAACTAGGTCAAAGGAAAGTGAAAGGCGACGTA | 3.12 | 1.88 | -0.168 | 1.2 | -0.265 | 4.7 | 8.32 | 7.07 | 5.62 | 7.13
44 | ACTAGGTGGTCAGCTGAGGTCACACACAATTCGG | 3.12 | 3.37 | 2.31 | 3.52 | -0.173 | 3.87 | 2.43 | 2.63 | 0.956 | 2.14
45 | ATCGAAAGGTCGAAAGTGAGTATACCCACCCGAA | 3.56 | 3.24 | 0.172 | 2.67 | 0.816 | 3.74 | 2.17 | 2.5 | 1.05 | 2.05
46 | CCTACTGGGCCACGTAAGGTCATTGATTCAGTGA | 3.42 | 5.12 | 3.52 | 3.3 | -0.468 | 3.47 | 3.29 | 3.76 | 0.808 | 2.54
47 | CGAACTAGGTCACCAGGACAGTCAAGAGGTTGGA | 4.17 | 2.7 | 0.267 | 1.86 | -0.431 | 5.16 | 8.84 | 6.8 | 4.63 | 6.37
48 | CGAACTAGGTCACCAGGAAAGTGAAGAGGTTGGA | 3.52 | 2.48 | -0.13 | 1.69 | -0.3 | 5.05 | 8.48 | 7.2 | 5.35 | 6.86

From the supplement of paper PMC6555819
